From PubChem BioAssay
Active and inactive are the calls of the source. Rule as the data show it, unless noted: active = parasite load remaining mostly below about 12% (no sharp cut-off); inactive = mostly above about 10%.

Columns and labels:
[1] = P. berghei load reduction in hepatocytes – cell-based, HepG2, luciferase luminescence, HepG2 viability, primary screen (AID 624349);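 also: 100% = mean of DMSO negative control wells on the same plate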; conditions: P. berghei liver stage in HepG2, luciferase luminescence, concentration not given here; parasite load remaining: stronger effect = lower value; viability: measured here: HepG2 viability without parasites
[2] = liver-stage malaria parasite load reduction – cell-based, known kinase inhibitor set, luminescence, hepatoma host viability (AID 624392; call rule not given here;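 also: infected cells incubated roughly two days before readout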); conditions: Plasmodium liver stage in hepatoma cells, luciferase luminescence, concentration not given here; liver cell % of control: measured here: host liver cell viability; parasite % of control: stronger effect = lower value
[3] = signal quenchers or enhancers, Cy5 substrate/SSB – biochemical, NIH Clinical Collection, E. coli SSB, artefact control for HCV NS3 helicase inhibitor project (AID 743268; call rule not given here); conditions: Cy5-oligo bound E. coli SSB, fluorescence interference
[4] = system: Hepatitis C virus NS3 helicase; assay: blockers of NS3h binding to DNA – biochemical, fluorescence polarization, NIH Clinical Collection, primary screen (AID 743270; call rule not given here); conditions: NS3 helicase binding to Cy5-dT15 DNA, stronger effect = higher value, concentration not given here
[5] = molecular target: Single-stranded DNA-binding protein (Escherichia coli (strain K12)) (UniProt P0AGE0); assay: SSB-ssDNA binding inhibitors – biochemical, fluorescence polarization, NIH Clinical Collection, counter-screen for HCV NS3 helicase inhibitor project (AID 743271; in the data active = inhibition above about 28%); conditions: E. coli SSB-DNA binding, stronger effect = higher value, concentration not given here
[6] = compounds distorting NS3 helicase fluorescence signal – biochemical, NIH Clinical Collection, artefact control for HCV NS3 helicase inhibitor project (AID 743272; call rule not given here;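 also: HCV NS3 helicase with a Cy5 labelled single stranded DNA probe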); conditions: fluorescence interference counterscreen, HCV NS3 helicase assay; stronger effect = lower value

SMILES: Nc1ncnc2c1cnn2-c1ccccc1
- parasite load remaining [1]: 72% (inactive)
- viability [1]: 108%

SMILES: Nc1c(O)cccc1C(=O)CC(N)C(=O)O (configuration not stated)
- parasite load remaining [1]: 62.4% (inactive)
- viability [1]: 73.1%

SMILES: O=C1C(Cl)=C(N2C(=O)CCC2=O)C(=O)c2ccccc21
- parasite load remaining [1]: 34.2% (inactive)
- viability [1]: 76.3%

SMILES: O=C(O)/C=C/c1cc(Br)c(Br)c(Br)c1Br
- parasite load remaining [1]: 36.5% (inactive)
- viability [1]: 98.8%

SMILES: CC(=O)O/N=C1\C(c2c(O)[nH]c3cc(Br)ccc23)=Nc2ccccc21
- parasite load remaining [1]: 14.7% (inactive)
- viability [1]: 97.9%

SMILES: COc1ccc(-c2cnc3c(-c4ccsc4)cnn3c2)cc1
- parasite load remaining [1]: 16.9% (inactive)
- viability [1]: 67.4%

SMILES: Cc1cncc2cccc(S(=O)(=O)N3CCCN(C(=O)CN)C[C@H]3C)c12
- parasite load remaining [1]: 43.2% (inactive)
- viability [1]: 68.1%

SMILES: NC(=O)Nc1cc(-c2ccccc2)sc1C(N)=O
- parasite load remaining [1]: 74.4% (inactive)
- viability [1]: 163%

SMILES: CC(C)n1cnc2c(NCc3ccccc3O)nc(NCCCO)nc21
- parasite load remaining [1]: 37.8% (inactive)
- viability [1]: 118%

SMILES: N#Cc1cnc2cnc(NCc3cccnc3)cc2c1Nc1ccc(F)c(Cl)c1
- parasite load remaining [1]: 47.9% (inactive)
- viability [1]: 84.2%

SMILES: CC(C)n1cnc2c(NCc3ccccc3)nc(NCCCO)nc21
- parasite load remaining [1]: 34.6% (inactive)
- viability [1]: 118%

SMILES: NCCNc1ncc(C(N)=O)c(Nc2cccc(C(F)(F)F)c2)n1
- parasite load remaining [1]: 37.1% (inactive)
- viability [1]: 76.9%

SMILES: Cc1ccc(C(=O)Nc2cccc(C(F)(F)F)c2)cc1Nc1cncnc1
- liver cell % of control [2]: 102%
- parasite % of control [2]: 53.6% (inactive)

SMILES: O=C(c1ccccc1)c1ccc(N2CCOCC2)cc1O
- parasite load remaining [1]: 40.6% (inactive)
- viability [1]: 74.9%

SMILES: COc1ccc(CNc2nc(NCc3ccc(OC)cc3)c3[nH]cnc3n2)cc1
- liver cell % of control [2]: 92.9%
- parasite % of control [2]: 590% (inactive)

SMILES: CC(C)n1cnc2c(Nc3cccc(Cl)c3)nc(N(CCO)CCCO)nc21
- liver cell % of control [2]: 81.2%
- parasite % of control [2]: 381% (inactive)

SMILES: COc1cc2ncnc(N3CCN(C(=O)Nc4ccc(Oc5ccccc5)cc4)CC3)c2cc1OC
- parasite load remaining [1]: 27.2% (inactive)
- viability [1]: 89.5%

SMILES: O=C(Nc1cccc(-c2csc(Nc3ccccc3)n2)c1)c1cc([N+](=O)[O-])cc(C(F)(F)F)c1
- liver cell % of control [2]: 92.9%
- parasite % of control [2]: 168% (inactive)

SMILES: Nc1cc(Nc2ccc(S(N)(=O)=O)cc2)ncn1
- parasite load remaining [1]: 48.4% (inactive)
- viability [1]: 133%
- liver cell % of control [2]: 97.7%
- parasite % of control [2]: 145% (inactive)

SMILES: CCN(CC)CCNC(=O)c1c(C)[nH]c(/C=C2\C(=O)Nc3ccc(Cl)cc32)c1C
- parasite load remaining [1]: 49.7% (inactive)
- viability [1]: 69.1%

SMILES: COc1cc(C(=O)NC2CCN(C)CC2)ccc1Nc1ncc2c(n1)N(C1CCCCC1)CCC(=O)N2C
- liver cell % of control [2]: 81.9%
- parasite % of control [2]: 520% (inactive)

SMILES: C=CC(=O)Nc1ccc(N(C)c2ccnc(Nc3ccc(N4CCN(C)CC4)cc3)n2)cc1
- liver cell % of control [2]: 107%
- parasite % of control [2]: 27.8% (inactive)

SMILES: Cc1ccc(C(=O)Nc2cccc(C(F)(F)F)c2)cc1NC(=O)c1cnnc2ccccc12
- liver cell % of control [2]: 104%
- parasite % of control [2]: 44.2% (inactive)

SMILES: O=C1Cc2c([nH]c3ccc([N+](=O)[O-])cc23)-c2ccccc2N1
- parasite load remaining [1]: 65.2% (inactive)
- viability [1]: 128%
- liver cell % of control [2]: 82.9%
- parasite % of control [2]: 65.2% (inactive)

SMILES: CC[C@H]1OC(=O)[C@H](C)C(=O)[C@H](C)[C@@H](O[C@@H]2O[C@H](C)C[C@H](N(C)C)[C@H]2O)[C@](C)(OC)C[C@@H](C)C(=O)[C@H](C)[C@@H]2N(CCCCn3cnc(-c4cccnc4)c3)C(=O)O[C@@]21C
- parasite load remaining [1]: 32.3% (inactive)
- viability [1]: 63.9%
- fluorescence ratio [3]: 0.97 (inactive)
- inhibition [4]: -9.83% (inactive)
- inhibition [5]: 1.18% (inactive)
- fluorescence ratio [6]: 0.92 (inactive)

SMILES: COc1cc(C(=O)NC2CCN(C)CC2)ccc1Nc1ncc2c(n1)N(CCc1ccccc1)CCC(=O)N2C
- liver cell % of control [2]: 98.4%
- parasite % of control [2]: 343% (inactive)

SMILES: CCN1CCN(Cc2ccc(NC(=O)c3ccc(C)c(NC(=O)c4cccc5[nH]ccc45)c3)cc2C(F)(F)F)CC1
- liver cell % of control [2]: 103%
- parasite % of control [2]: 99.7% (inactive)
